# Screening results (PubChem BioAssay)
# Compounds with a hit are over-represented: about 3.4% of the library has one in this group of screens.
# PK Bst: Pyruvate Kinase; purified pyruvate kinase, luminescence ATP production; ribose 5-phosphate activator present at AC10; Potency, µM; 1.2% of 51,000 active; in the data active = potency below about 11 µM; inconclusive = mostly about 12 µM to 25 µM;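 the screen sought inhibitors and activators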;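 note: scaled between full activation by ribose 5 phosphate and full inhibition by luteolin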
# GBA mod: Glucocerebrosidase; Lysosomal acid glucosylceramidase (Homo sapiens), P04062; purified enzyme, resorufin glucoside fluorescence (screen aimed at inhibitors), 20 min; Potency, µM; 1.1% of 48,000 active; AID 360, 2006; in the data active = potency below about 15 µM; inconclusive = mostly about 16 µM to 33 µM;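 note: the screen sought inhibitors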
#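 Compounds titrated against 0.2 nM normal enzyme, 30 uM resorufin beta-D-glucopyranoside substrate, citrate/phosphate buffer with taurocholate and tween-20, pH 5.9. Reaction ran 20 min at room temperature; fluorescence (Ex 548/Em 600) gave AC50.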
# Luciferase inh: qHTS Assay for Inhibitors of Firefly Luciferase. Luciferin 4-monooxygenase (Photinus pyralis), P08659. purified firefly luciferase, luminescence, 8 min. Potency, µM (highest dose often 57.1 µM), inactives show at the top dose activity change, negative = inhibition, most hits filed as inhibitors. 2.2% of 72,000 active. AID 411, 2009; active = well fitted inhibition curve with a large enough effect; inconclusive = small, poorly fitted or top-dose-only effect; note: % is set by controls: 0 for no effect and ±100 for the full control effect; nearly all actives have a fitted effect of over 40% in size
# Target sequence (P08659 whole entry, looked up): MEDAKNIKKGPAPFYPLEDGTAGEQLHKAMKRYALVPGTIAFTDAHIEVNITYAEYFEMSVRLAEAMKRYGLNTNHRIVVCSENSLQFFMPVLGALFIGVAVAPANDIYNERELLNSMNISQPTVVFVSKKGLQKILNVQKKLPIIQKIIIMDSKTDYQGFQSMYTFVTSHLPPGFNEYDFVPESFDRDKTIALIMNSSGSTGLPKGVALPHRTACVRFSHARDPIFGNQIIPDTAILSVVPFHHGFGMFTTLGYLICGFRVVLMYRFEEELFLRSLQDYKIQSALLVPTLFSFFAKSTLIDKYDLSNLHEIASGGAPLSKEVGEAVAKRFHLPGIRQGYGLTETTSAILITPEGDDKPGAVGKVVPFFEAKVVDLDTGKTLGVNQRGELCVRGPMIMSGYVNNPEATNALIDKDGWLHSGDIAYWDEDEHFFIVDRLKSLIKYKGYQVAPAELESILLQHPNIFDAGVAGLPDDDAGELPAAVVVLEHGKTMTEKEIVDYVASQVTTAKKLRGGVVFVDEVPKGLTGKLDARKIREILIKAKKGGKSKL
#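 Titration-based qHTS; buffer 50 mM imidazole pH 7.2, 50 mM KCl, 7 mM MgCl2, 10 uM ATP, 0.01% Tween 20, 0.05% BSA; luciferase/luciferin detector mix added after compound; 8 min, ambient; luminescence.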
# Starred values were filed as active, the others as inactive; i = inactive; ? = inconclusive; nt = no result shown; [ ] = remark or other dose. Potency is the fitted concentration of half-maximal effect.
SMILES,PK Bst,GBA mod,Luciferase inh
Fc1cccc2sc(Nc3nnc(-c4ccco4)o3)nc12,nt,>76.9,25.1µM*
Nc1c2ccccc2nc2c(O)cccc12,nt,nt,1.7%[25.5 µM]
C[n+]1cc2c3c(ccc2c2ccc4cc5c(cc4c21)OCO5)OCO3,nt,nt,12.6µM*
CCc1cc2c(nc1CC)CCN(CC/C(C)=N/OC[C@@H](O)[C@@H]1O[C@@H]3OC(C)(C)O[C@@H]3[C@H]1O)C2,nt,nt,1.3%[11.4 µM]
CNc1nc(N2CCc3ccccc32)ncc1F,i,>76.9,15.8µM*
CC[C@@](N)(C(=O)O)c1ccc(C(=O)O)cc1,nt,nt,-0.1%
c1cn2cc(-c3ccc4c(c3)OCO4)nc2s1,8.94*,>76.9,7.94µM*
O=C(Oc1ccccc1)c1ccc(-n2cnnn2)cc1,>57,>76.9,2.2%
Cc1nn(-c2ccccc2)c2c1C(c1c(C)[nH]c(C#N)c1C)C(C#N)=C(N)O2 (configuration not stated),>57,11*,-0.9%
Cc1cc(C)n(-c2ccc(C(=O)NCc3cccs3)cc2)n1,>57,>76.9,-0.6%
c1ccc(-c2noc(-c3ccc4ccccc4c3)n2)cc1,3.66*,i,1.26µM*
O=C(Nc1nc2c(s1)CCCC2)c1cccs1,9.71*,>76.9,5.01µM*
CN(C)c1oc(-c2ccc(OCc3ccc(Cl)cc3)cc2)nc1C#N,0.247*,>76.9,1.0%
COc1ccc(-n2c(=O)cnc3cnc(N4CCN(C)CC4)nc32)cc1,nt,nt,-0.3%[11.4 µM]
CCSc1nnc(NC(=O)c2ccc(C)o2)s1,>57,>76.9,-0.8%
O=c1c(-c2cc(F)cc(F)c2)nc2cncnc2n1-c1ccccc1,nt,nt,0.1%[11.4 µM]
Cn1nnc(-c2ccc(OCc3ccccc3F)cc2)n1,>57,>76.9,25.1µM*
O=C(Nc1nc2ccccc2[nH]1)c1ccccc1F,1.36*,nt,1µM*
Cc1nc2cnc(N(C)C)nc2n(Cc2ccc(F)cc2)c1=O,nt,nt,0.9%[11.4 µM]
S=c1[nH]nc(COc2ccc(Cl)cc2)o1,3.93*,>76.9,0.3%
CCOC(=O)C1CCCN(C(=O)CCC(=O)Nc2ccc3nc(N4CCOCC4)cc(C)c3c2)C1 (configuration not stated),>57,2.59*,?
CC(C)Nc1ncnc2c1cnn2-c1ccccc1,nt,nt,7.94µM*
CC(=O)Nc1ccc(N2CCN(C(C)=O)CC2)cc1,>57,>76.9,0.6%
Cc1cccc2c1Oc1ccccc1[C@@H]2NC(=O)c1ccc([N+](=O)[O-])cc1,nt,nt,1.6%[11.4 µM]
Cc1ccc(Nc2nc(N)nc(CN3CCCCCC3)n2)c(C)c1,>57,nt,-0.1%
SMILES,PK Bst,GBA mod,Luciferase inh
Nc1nc(Cc2ccccc2)nc(Cc2ccccc2)c1-c1ccccc1,nt,nt,3.0%[11.4 µM]
CN(C)c1ncc2ncc(=O)n(CCC#N)c2n1,nt,nt,0.9%[11.4 µM]
Cc1ccc(-c2nc3cc(N)ccc3o2)c(C)c1,>57,nt,-1.2%
CCOC(=O)CSc1nc(-c2ccc3c(c2)OCO3)ccc1C#N,4.32*,nt,3.98µM*
COc1cccc(Cn2c(=O)c(-c3cccs3)nc3cnc(N(C)C)nc32)c1,nt,nt,1.1%[11.4 µM]
COc1ccc(-c2oc3ccc(C)cc3c(=O)c2O)cc1OC,nt,nt,-1.7%[11.4 µM]
COc1cccc(Cn2c(=O)c(-c3cccc(Cl)c3)nc3cncnc32)c1,nt,nt,-0.1%[11.4 µM]
COc1cccc(Cn2c(=O)c(-c3cc(F)cc(F)c3)nc3cnc(N(C)C)nc32)c1,nt,nt,1.7%[11.4 µM]
O=C(Nc1sc2c(c1C(=O)O)CCC2)c1cccs1,>57,>76.9,-2.6%
COc1ccc(N2CCN(C(=O)c3ccc(C)cc3Cl)CC2)cc1,nt,>76.9,1.4%
O=C(Nc1ccccc1)N1CC[C@@]2(CCCN(C(=O)c3cnccn3)C2)C1,nt,nt,1.6%[11.4 µM]
O=C(c1ccc(F)cc1)N1CCCCC(Sc2nnc3ccccn23)C1=O (configuration not stated),>57,>76.9,1.7%
c1ccc2c(c1)NC1(CCCCC1)n1c-2nc2ccccc21,i,>76.9,12.6µM*
O=C(Cn1c(NCCCO)nc2ccccc21)c1ccc(Br)cc1,>57,>76.9,1.7%
c1ccc2c(c1)CCN(c1nc3cc4c(cc3s1)OCCO4)C2,0.439*,>76.9,0.316µM*
N[C@H](CS(=O)O)C(=O)O,nt,nt,-0.4%
Cc1ccc2cc3cc(C(=O)N4CC(C)CC(C)C4)oc3nc2c1 (configuration not stated),nt,>76.9,-6.5%
CC(=O)N1CCN(c2ccc(NCc3ccc(C)cc3)cc2)CC1,>57,11.6*,-0.9%
c1ccc(-n2ncc3c(NCC4CCCO4)ncnc32)cc1 (configuration not stated),i,nt,-27.5%[25.5 µM]
C=C1CC[C@@H]2O[C@]2(C)CC[C@@H]2[C@H]1CC2(C)C,nt,nt,1.3%[11.4 µM]
